The panel holds about 79,000 compounds, 15% with a hit somewhere; the sample as a whole holds those more often. Unmarked numbers belong to inactive results. The source made the active and inactive calls. Cut-off read from the data, not from the text of the source: active = growth inhibition above about 70%; inactive = the rest.
Test: NCI Yeast Anticancer Drug Screen. Data for the mlh1 rad18 strain (AID 175)
Conditions: S. cerevisiae mlh1 rad18 strain growth inhibition; at 50.0 µM; active compounds read high
Procedure, shortened: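 Genetically defined yeast (DNA repair-deficient) exposed to compounds; growth inhibition determined relative to vehicle.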

| SMILES | growth inhibition |
| --- | --- |
| CN(C)C(C)(C)CC(C)(C)C | 26.6% |
| COc1ccccc1N=Nc1c(O)ccc2cc(S(=O)(=O)O)ccc12 | -13.2% |
| Sc1ccc(Nc2c3ccccc3nc3ccccc23)cc1 | 54.6% |
| CN(C)CCN(C)CC(C)(C)C(=O)/C=C/c1ccc(Cl)cc1 | 31.8% |
| OCC(O)C(O)C(O)C(O)/C=N/O (stereo unspecified) | 3.65% |
| O=C(CC(=O)c1ccccc1O)c1ccccc1 | 39.9% |
| Cc1cccc([N+](=O)[O-])c1Cl | -17.6% |
| CC1CCC(C(=O)O)N1 (stereo unspecified) | 6.65% |
| CC(C)(N)COS(=O)(=O)O | -14.1% |
| Oc1ccccc1O | 8.25% |
| CCCCN(CCCC)CCCO | -21.1% |
| O=C(CCl)Nc1ccc2c(c1)C(=O)c1ccc(NC(=O)CCl)cc1C2=O | 21.9% |
| CC(=O)Cc1cc(-c2cc(CC(C)=O)[nH]n2)n[nH]1 | -5% |
| CCCC(C)OCC(=O)O (stereo unspecified) | -7.1% |
| CC(=O)Oc1ccc(Br)cc1C(=O)O | 4.15% |
| CN(C)C(=O)Oc1cccc([N+](C)(C)C)c1 | -5.35% |
| N#CCCc1ccc(O)cc1 | -19.1% |
| CCOc1ccc(Br)cc1/C=N\N=C\c1cc(Br)ccc1OCC | -10.3% |

| SMILES | growth inhibition |
| --- | --- |
| Cc1ccccc1N=C(c1ccccc1)C1C(=O)c2ccccc2C1=O | 12.6% |
| Cc1ccc(O)c(C(=O)c2ccccc2)c1 | 14.7% |
| O=C1NC(=O)C2C(=O)NC(=O)C1C21CCc2ccccc21 (stereo unspecified) | -7.45% |
| O=C(/C=C\c1ccc(O)cc1)c1ccccc1 | 14.1% |
| CC1SC(N)=NC1=O (stereo unspecified) | 2.55% |
| O=C1OC(=O)C2C1C1(Cl)C(Cl)=C(Cl)C2(Cl)C2C(=O)OC(=O)C21 (stereo unspecified) | -1.75% |
| CC(C)CCCC(=O)O | -13.8% |
| O=S(=O)(O)c1ccc(O)c2ccccc12 | 56.2% |
| COc1ccc(C2OC(N)=C(O)C2=O)cc1OC (stereo unspecified) | -31.9% |
| Cc1cc(O)ccc1O | 42.3% |
| N#Cc1c(N)sc(=S)c2c1CCCC2 | 11.4% |
| Nc1ccc(N)c([N+](=O)[O-])c1 | -15.2% |
| CC1(C)OC(=O)C(c2ccsc2)C(=O)O1 | -3.7% |
| C[N+](C)=c1ccc2nc3c(cc(Nc4ccccc4)c4ccccc43)oc-2c1 | 39.2% |
| O=C(O)C(O)c1ccccc1 (stereo unspecified) | 10.7% |
| COc1cccc(Sc2ccc([N+](=O)[O-])c3no[n+]([O-])c23)c1 | 83.5% (active) |
| CCCCC1(CC)COC(CCC)OC1 (stereo unspecified) | 11.5% |
| CC(=O)Nc1cccc(NC(C)=O)n1 | 6.1% |
